# Assay outcomes (PubChem)
# 3T3 cytotox: Cytotoxic Profiling in NIH 3T3 Cell Line of Diverse Libraries Using Quantitative High-Throughput Screening; 4.3% of 94,000 active; AID 1345082, 2018; Potency, µM (doses to about 96.7 µM), usual class: inhibitors; NIH 3T3 viability, CellTiter-Glo ATP luminescence, 48-72 h; note: nearly all actives have a fitted effect of over 55% in size
#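 First NIH 3T3 cells are plated at 400 cells/well; next compound is pinned in; then plates incubate 48 or 72 hr at 37 °C; finally CellTiter-Glo is added and luminescence read after 10 min.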
# Luciferase inh: Firefly luciferase inhibition profiling of diverse chemical library using quantitative high-throughput screening; purified P. pyralis luciferase, luminescence, biochemical; Potency, µM (highest dose often 115 µM), usual class: inhibitors; Luciferin 4-monooxygenase (Photinus pyralis), P08659; 2.5% of 76,000 active; note: nearly all actives have a fitted effect of over 65% in size
# Target sequence (P08659 whole entry, looked up): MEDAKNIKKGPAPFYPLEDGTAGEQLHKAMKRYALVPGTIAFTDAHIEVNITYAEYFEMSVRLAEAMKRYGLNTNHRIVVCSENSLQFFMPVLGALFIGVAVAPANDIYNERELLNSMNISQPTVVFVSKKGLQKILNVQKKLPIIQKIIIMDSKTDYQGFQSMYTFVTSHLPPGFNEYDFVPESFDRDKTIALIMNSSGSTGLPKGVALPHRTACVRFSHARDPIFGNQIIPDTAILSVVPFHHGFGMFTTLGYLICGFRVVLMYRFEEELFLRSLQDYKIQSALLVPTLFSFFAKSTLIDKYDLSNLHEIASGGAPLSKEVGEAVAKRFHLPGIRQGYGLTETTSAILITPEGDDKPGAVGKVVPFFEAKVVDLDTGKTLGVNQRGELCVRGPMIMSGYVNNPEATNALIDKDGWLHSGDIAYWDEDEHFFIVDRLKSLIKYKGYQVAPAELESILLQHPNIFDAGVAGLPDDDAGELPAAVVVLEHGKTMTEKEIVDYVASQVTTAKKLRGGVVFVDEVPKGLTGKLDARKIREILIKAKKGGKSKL
#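 Luminescence read by CCD imager after adding enzyme (10nM final) to wells holding compound, titrated in qHTS. Substrates 10uM each D-luciferin and ATP; buffer 50mM Tris acetate pH 7.5, 10mM Mg acetate, Tween-20, BSA.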
# HEK cytotox: Cytotoxic Profiling in HEK 293 Cell Line of Diverse Libraries Using Quantitative High-Throughput Screening; HEK 293 viability, ATP luminescence (CellTiter-Glo), 48-72 h; AID 1345083, 2018; 6.6% of 94,000 active; Potency, µM (series often up to 115 µM), usual class: inhibitors; note: nearly all actives have a fitted effect of over 60% in size
#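 HEK 293 seeded at 250 cells/well receive compound via pintool. After 48 or 72 hr at 37 degree Celsius, 5% CO2 and 95% humidity, CellTiter-Glo is dispensed and luminescence read following 10 min at room temperature.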
# hNpr1 antagonist: Natriuretic polypeptide receptor (hNpr1) antagonism - Primary qHTS; HEK293 hNpr1 GloSensor cGMP, ANP-stimulated luminescence; 1.6% of 76,000 active; Potency, µM (highest dose often 46.3 µM), usual class: inhibitors; calls by dose curve; note: nearly all actives have a fitted effect of over 60% in size
#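 Compound pre-incubated 30 min at room temperature on GloSensor-loaded HEK293 cells stably carrying hNpr1 and the pGS-40F cGMP biosensor. Stimulation uses hNppA at 0.1 nM final; luminescence is taken at baseline and 20 min post-agonist.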
# A number is an active result; – = inactive; ? = inconclusive; · = no result shown. This is a sample that favours compounds with a hit; in the whole collection about 11% have one here. Unless noted, calls come from the whole dose curve; as a rule, active = well fitted curve in the direction sought with a large enough effect; inconclusive = small, poorly fitted or top-dose-only effect, or another doubt; inactive = no such curve, though single readings can be large; an effect the other way counts as inactive or inconclusive.
SMILES,3T3 cytotox,Luciferase inh,HEK cytotox,hNpr1 antagonist
Cc1ccc(C2Cn3nnc(C(=O)N4CCC(C(=O)NCC5CC5)CC4)c3CO2)cc1 (stereo not drawn),–,25µM,–,–
CCNC(=O)N1CCCC1c1noc(CCC(=O)N2CCN(c3ccccn3)CC2)n1 (stereo not drawn),–,·,–,·
Cc1ccc(C(=O)NCCn2cccc2-c2nc(-c3ccccc3)no2)cc1F,–,–,–,–
O=C(CCc1nc2ccccc2c(=O)[nH]1)NC1CCCc2c1[nH]c1c(Cl)cccc21 (stereo not drawn),?,–,?,–
O=C(Nc1nccs1)[C@@H]1C[C@H](c2ccc(F)cc2)N(Cc2ccccc2Cl)C1,31.6µM,–,?,–
Cc1ncsc1C(=O)N1CC(COc2ccccc2)C2(C1)CN(c1ccccc1)C2 (stereo not drawn),?,–,100µM,–
O=C(CN1C(=O)NC(c2ccc(Cl)cc2)C2=C1COC2=O)NCc1ccccc1Cl (stereo not drawn),?,–,35µM,–
COCCN1C[C@H]2CN(Cc3cccc(OC)c3)CCN2C1=O,–,–,–,–
Cc1ccc(NC(=O)Nc2ccccc2)c(=O)n1CC(=O)NC1CCCCC1,–,–,–,–
c1cc(-c2cc(-c3ccncc3)c3cncn3c2)c2[nH]ncc2c1,–,–,–,–
COc1ccc(-c2cc(N3CCCN(C(=O)c4ccc(NC(C)=O)cc4)CC3)n[nH]2)cc1,–,–,–,–
COc1ccc(NC(=O)Nc2cccn3nc(C(C)C)nc23)cc1,?,45µM,?,–
CCO[C@H]1CN(C(=O)CCn2c(C)cc(C)nc2=O)C[C@@H]1O,–,–,–,–
CC1=C[C@@H](CO)[C@H](C(C)C)C[C@H]1Cc1nnc(-c2ccncc2)o1,–,–,100µM,–
CCN1c2cc(C(=O)Nc3ccc(OC)cc3)ccc2C(=O)N2CCCC21 (stereo not drawn),–,–,–,–
O=c1ncn(CC2CC2)c2ccc(-c3ccc(F)cc3F)nc12,100µM,–,–,–
COc1ccccc1-c1cccc(C(=O)N2CCN(C(=O)c3ccccc3F)CC2)c1,–,·,89µM,·
O=C(NCc1cccs1)c1ccc2nnc(-c3cc[nH]c3)n2c1,?,·,–,·
CCOc1ccccc1CN1CCC2(CCN(C(=O)C(C)(C)C)CC2)Oc2ccccc21,32µM,–,40µM,–
Cc1nn(-c2ccc(C(F)(F)F)cc2)c(C)c1[C@@H]1C=C[C@@H](NC(=O)NC(C)C)C1,?,14.1µM,35.5µM,?
Cc1csc(NC(=O)c2ccc3c(c2)OCCN(CCC(F)(F)F)C3)n1,?,?,79µM,–
COc1ccc(Nc2ccnc(N3CCN(C(=O)Cc4ccccn4)CC3)n2)cc1,–,·,–,·
C[S+](=O)([O-])NCc1nnc2n1C(C(=O)NCc1ccccc1F)CC2 (stereo not drawn),–,·,–,·
CC(C)(C)C(=O)NC1CCN(Cc2cccc(-c3ccc(F)c(F)c3)c2)CC1,–,·,–,·
CN(Cc1ccccc1)C(=O)C[C@@H]1c2nc(NC(=O)c3ccc(F)cc3)sc2C[C@@H]2[C@](C)(CO)[C@H](O)CC[C@]21C,25.1µM,–,?,–
SMILES,3T3 cytotox,Luciferase inh,HEK cytotox,hNpr1 antagonist
CCc1[nH]c2c(CNC(=O)c3n[nH]c4c3CCC4)cc(C)cc2c1C,35.5µM,–,35.5µM,–
Cn1ccc2cc(-c3ccc4c(n3)c(=O)ncn4CC3CC3)ccc21,?,44.7µM,–,–
O=C(C1CCCC1)N1CCC2(CC1)CC(CO)N(C(=O)c1ccccc1)C2 (stereo not drawn),–,·,?,·
COc1ccc(-c2ccc3nc(-c4ccc(Cl)cc4)oc3c2)c(OC)c1OC,–,?,–,–
COc1cccc(C(=O)Nc2ccc3c(c2)CN(Cc2ccccc2F)C(=O)CO3)c1,?,?,?,–
COc1ccc(CC2CCOC3(CCN(C(=O)c4ccco4)CC3)C2)cc1 (stereo not drawn),?,·,50.1µM,·
Cc1cc2c(-c3ccc(S(C)(=O)=O)cc3)nc(-c3c(C)noc3C)cc2[nH]1,?,–,?,?
CS(=O)(=O)c1ccc(-c2cnc([C@@H]3COCCN3Cc3ccc(Cl)cc3)[nH]2)cc1,?,–,79.4µM,–
